In the supplement of paper PMC3334620:
In all, about 33,000 sequences were measured (“E-score (-0.5 to 0.5)”: median about -0.0059, highest 2% from about 0.26 on). The entries come from a sample that favours the highest values as a whole.

target: T1, Cin5 (UniProt P40917); assay: PBM E-score (8-mer binding enrichment) (E-score (-0.5 to 0.5)); higher = stronger / more preferred TF binding; conditions: protein concentration: 100 nM; construct: GST-full length
T1 sequence: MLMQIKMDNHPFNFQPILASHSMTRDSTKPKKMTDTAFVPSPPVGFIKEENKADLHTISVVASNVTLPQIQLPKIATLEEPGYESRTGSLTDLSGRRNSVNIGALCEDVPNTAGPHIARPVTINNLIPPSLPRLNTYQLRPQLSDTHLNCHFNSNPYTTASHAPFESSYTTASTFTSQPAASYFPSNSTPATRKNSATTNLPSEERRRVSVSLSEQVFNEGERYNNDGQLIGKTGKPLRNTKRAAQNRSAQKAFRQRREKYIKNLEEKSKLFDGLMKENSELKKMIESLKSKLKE
Experimental: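 Universal 'all 10-mer' protein binding microarrays (Agilent AMADID 015681) probed with GST-tagged S. cerevisiae TFs (full-length or DBD) made by in vitro transcription/translation (PURExpress), about 100-200 nM. Bound TF was detected with fluorescent anti-GST. Each ungapped 8-mer (which stands for itself and its reverse complement) is scored by the PBM enrichment score (E-score), a modified Wilcoxon-Mann-Whitney statistic from -0.5 to +0.5, computed with the Universal PBM Analysis Suite. Scale: above 0.35 generally sequence-specific binding.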

Sequence	PBM E-score
AGGTCGAC	0.102
ACAATACC	0.278
AGGCTTAC	0.258
ACCCCGGA	-0.00022
ACTATTCC	0.0567
GTAATCAA	0.392
CTAAGTAA	0.0623
CTCCATTA	-0.0341
AGGCTTGA	-0.0503
GCTGATTA	0.279
CTTACTAA	0.313
AATTGTGC	0.124
AATTATAC	0.208
GTGCCGTA	0.0613
AGGTAATG	0.124
CCCCGCGA	0.05
CAGCTTAC	0.312
ATCGGAAA	0.0538
CAACACTC	0.105
CTCGATTA	0.264
AATGCGGG	0.273
AGAAGGTG	0.0112
ACCGCTCG	-0.0731
CCTCGCAC	-0.0617
ACCTTACG	0.0253

Sequence	PBM E-score
ACATAAAA	0.22
AGGCGGAA	-0.0282
TGACGTCA	0.425
GCGCATTA	0.147
ATAACGAA	0.294
GAGAAGAC	-0.0329
GATACAAA	0.173
GTTGCGTA	0.068
GGTTACGA	0.0792
ATTTACGC	0.0814
ACAGACAG	0.195
CCGGCTTC	0.0218
ATGATATC	0.167
CGGAACGA	0.287
AGTCTCAG	-0.123
GATATCCA	0.183
AGTGATTC	-0.0118
AACATGTG	0.257
ATAAGAAC	0.31
ATGACATA	0.296
CCCGTTTA	0.069
GGCAACTA	0.0726
ACAAGCAA	0.122
TGATTAAA	0.0915
ACGTCTCA	0.124

Sequence	PBM E-score
AGTAATCA	0.312
ACCAATAG	-0.123
AGGCCACG	-0.155
CCGCGGGA	0.316
CAAGCGCA	0.323
AATTGGGG	0.0653
AATGCATT	0.259
TAATGGAA	0.281
CAGTTGCA	-0.123
TCATTAAA	0.353
ATATCGCC	0.0352
CAAGAAGC	0.0478
AAATAATA	0.313
ACATTCAC	0.093
GAACAATA	0.229
CACTGGGC	-0.14
CTATATGC	0.212
CCACCTCC	-0.266
ATACTAAG	0.012
ACTAAAGA	-0.0785
TAATATTA	0.368
ATTGTGAC	0.0953
CGATGACA	0.0915
CGGGTGTC	-0.00474
TACTTCGA	0.183

Sequence	PBM E-score
CTACGAGC	-0.108
TAAATATA	0.261
TATTAACA	0.195
ACAAATTA	0.269
GCTTACAC	0.391
AAATCCAT	0.312
CGACGAAG	-0.0192
AGATATGC	0.0698
GAGCTTAC	0.191
AATTTACG	0.234
GCGTTAAC	0.00491
ATTGTTAC	0.276
AAGTTGTA	0.178
ACTACCAG	-0.086
CCTGCGTA	-0.115
AATCAAAC	0.326
CTATAAGA	0.0762
GCATTCGC	-0.157
TCCACTAA	0.0246
ATAATTAT	0.341
AACAGCCG	-0.0368
AGGAGACC	-0.201
CATATAAA	0.138
GTACGTAC	-0.00455
CGAAGACA	-0.0454

Sequence	PBM E-score
AATTAGTG	0.188
AATAATCC	0.0532
ATTTCCCC	0.0813
CATATATA	0.322
TCATAAGA	0.0448
AGGTAAGG	0.0286
CGCGCCGA	-0.124
ACCATTGC	0.0233
ATTCCACC	0.15
AGCTTACT	0.201
CCTAATTA	0.0517
ATAAATCA	0.185
AAATTAGA	0.206
ATTTGATC	0.0618
GCTTATCA	0.285
CGGCTTAC	0.358
ACAATAAT	0.267
GGATTGAA	0.104
AAAAGGGA	-0.1
ATAGTAGA	0.139
AATGTTGA	-0.014
GCGTAACC	0.0286
GTAGCTTA	0.279
ATCTCGCC	0.0516
GACGTCAC	0.00326

Sequence	PBM E-score
TAACATGA	0.071
ATGGCTGC	-0.0428
GTATATTA	0.219
ATTACAAG	0.131
GTTATTCA	0.143
CTAAAGTA	-0.0582
CCCCGACG	-0.00202
ACTTACAC	-0.04
CATAATCC	0.265
CCGATTAC	0.23
TACGATGA	0.12
ACGATTAC	0.295
ACATAATG	0.204
GCGCGGGA	0.012
GCGGTGGA	0.0809
ACTATGTC	-0.0438
ATGGGACA	0.0583
ACCTATAA	-0.0275
ACGATTAA	0.0274
GGCTTACC	0.169
ACAATTGT	0.188
AACACTTA	0.154
ATTAACTA	0.272
AGGCTGAC	0.0576
AAGGCACC	-0.0903

Sequence	PBM E-score
ACATGTTA	0.126
CTTATTAC	0.236
GACATAAA	0.239
CATACATA	0.213
CCAGTCCC	-0.0959
AAATCCAC	0.0254
CTACCCTA	-0.101
TCCGCTAA	-0.0291
ACCTTAGA	0.0107
ACATAAAT	0.28
GTATTAAC	0.00428
AATCATAG	0.291
CTAATGGC	-0.0137
CTAATATA	0.0911
CCCACCCC	0.24
ATTCATTC	0.299
GATATTCC	0.0678
CAATATAG	0.225
AATTCCAA	0.0946
CAGGTACC	-0.324
AAGAGCCG	-0.187
CCCATCAG	-0.165
ATTTGTTA	0.179
